Screening data from PubChem BioAssay.
An excerpt weighted towards active compounds, which were near 2% of everything screened.
TLR4 MyD88 comp = TLR4-MyD88 interaction inhibition in cells; O00206+Q99836; AID 861; hit rate 0.18% among 200,000; inhibition, % at 8.4 µM; HeLa CL3-4 TLR4/MyD88 BLA complementation, FRET ratio; in the data active = inhibition above about 25%;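 note: 0% = vehicle and 100% = reference inhibitor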
Granule exo inh = blocks lytic granule exocytosis; TALL-104 LAMP-1 surface exposure, flow cytometry; cells stimulated with thapsigargin and PMA; hit rate 0.66% among 360,000; inhibition, % at 10 µM;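 active = inhibition above about 55%, limit read from the data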
ABHD5-PLIN5 inh = ABHD5-PLIN5 protein interaction inhibition | Q00G26+Q8WTS1 | Split G. princeps luciferase complementation, luminescence, 4 h | inhibition, % at 4 µM | hit rate 0.78% among 360,000 | AID 602281;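 active = inhibition above the mean inhibition across every tested compound plus 3 SD, cut at about 22% in these data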;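 note: 0% = DMSO only wells and the 100% control is not disclosed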
Target sequence (Q00G26 whole entry, looked up): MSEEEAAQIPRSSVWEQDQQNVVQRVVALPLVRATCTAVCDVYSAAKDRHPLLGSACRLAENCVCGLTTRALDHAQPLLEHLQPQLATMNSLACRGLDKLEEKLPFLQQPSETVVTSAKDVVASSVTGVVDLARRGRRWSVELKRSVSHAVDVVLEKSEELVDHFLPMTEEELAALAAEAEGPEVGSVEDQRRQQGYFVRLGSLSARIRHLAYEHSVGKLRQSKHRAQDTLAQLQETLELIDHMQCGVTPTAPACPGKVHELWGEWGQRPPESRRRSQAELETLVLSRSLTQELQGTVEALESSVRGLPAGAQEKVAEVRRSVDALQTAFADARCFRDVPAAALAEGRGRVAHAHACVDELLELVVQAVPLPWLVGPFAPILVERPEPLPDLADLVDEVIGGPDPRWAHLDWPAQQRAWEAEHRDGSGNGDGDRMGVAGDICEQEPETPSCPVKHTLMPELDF
Target sequence (Q8WTS1 whole entry, looked up): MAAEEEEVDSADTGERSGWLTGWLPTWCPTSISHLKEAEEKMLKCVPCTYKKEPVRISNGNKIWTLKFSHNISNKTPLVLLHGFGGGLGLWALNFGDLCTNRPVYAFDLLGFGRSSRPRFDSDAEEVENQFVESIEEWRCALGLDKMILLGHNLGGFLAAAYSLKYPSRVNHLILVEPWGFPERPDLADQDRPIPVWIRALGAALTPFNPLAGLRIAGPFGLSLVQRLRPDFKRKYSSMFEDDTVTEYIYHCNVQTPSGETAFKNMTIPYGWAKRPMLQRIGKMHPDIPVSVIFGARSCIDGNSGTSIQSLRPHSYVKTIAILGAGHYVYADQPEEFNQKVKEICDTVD
TLR9-MyD88 inh = TLR9-MyD88 interaction inhibition; hit rate 0.21% among 340,000; CHO BLA complementation TLR9-MyD88, CCF4 FRET ratio; Q9NR96+Q99836; inhibition, % at 4.98 µM;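 active = inhibition above the mean over all tested compounds plus 3 SD, cut at about 21% in these data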;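 note: 0% = DMSO only wells and 100% = clavulanate BLA inhibitor control wells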
NOD2 RIPK2 PPI = inhibitors of human NOD2-RIPK2 interaction. CHO BLA complementation NOD2-RIPK2, CCF4 ratio. inhibition, % at 4.98 µM. hit rate 0.38% among 360,000. AID 624267; in the data active = inhibition above about 21%;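 note: 0% = vehicle only and 100% = reference blocker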
B2AR ag = agonists of human beta-2 adrenergic receptor inducing internalization | Am2.2-beta2AR cells, FAP receptor internalization, flow cytometry | response, % (no concentration beside the values) | hit rate 0.43% among 340,000;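 active = response above a set limit, near 3 SD of response in nonfluorescent compounds, cut at about 42% in these data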
TLR4-MyD88 conf = TLR4-MyD88 interaction inhibition confirmed; AID 941; HeLa CL3-4 BLA complementation, CCF4 FRET ratio; shares compounds with TLR4 MyD88 comp; inhibition, % at 8.4 µM; hit rate 50% among 350;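 active = mean inhibition across three repeat runs above about 25% carried over from the earlier screen, limit read from the data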;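 note: plate controls were DMSO only for no effect and clavulanic acid blocking BLA at full dose for full effect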
BLA inhibitor ct = beta-lactamase inhibition flagged in TLR4-MyD88 counter-screen; shares compounds with TLR4 MyD88 comp; HeLa BLA reporter, CCF4 FRET ratio; inhibition, % at 8.4 µM; hit rate 63% among 350; AID 1237;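 active = mean inhibition over three repeats above about 26% taken from the earlier screen, limit read from the data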;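 note: HeLa cells stably expressing beta-lactamase reporter as counterscreen for TLR4-MyD88 inhibitors; 0% = DMSO and 100% = clavulanic acid full inhibition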
TLR9-MyD88 cf = TLR9-MyD88 interaction inhibition, confirmation; shares compounds with TLR9-MyD88 inh; CHO TLR9/MyD88 BLA complementation, CCF4 FRET ratio; inhibition, % at 4.98 µM; hit rate 51% among 680; AID 540250;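 active = mean inhibition across three repeats above about 21% taken from the earlier screen, limit read from the data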;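 note: blue over green emission ratio reports constitutive TLR9 MyD88 association via BLA complementation; 0% = DMSO vehicle wells and 100% = clavulanate BLA inhibitor wells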
BLA nonselective = counter-screen for TLR9-MyD88 inhibitors: non-selective beta-lactamase inhibitors | shares compounds with TLR9-MyD88 inh | CHO-BLA cells, CCF4 FRET ratio, BLA reporter | inhibition, % at 4.98 µM | hit rate 7% among 680 | AID 540251;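 active = mean inhibition above a 50% cutoff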;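 note: counterscreen of TLR9-MyD88 hits on CMV-driven BLA in CHO-K1 cells; 0% = DMSO alone and 100% = clavulanate blocking BLA; higher means less blue over green ratio so more BLA blockade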
TLR9 CHO tox = CHO cell toxicity counter-screen for TLR9-MyD88 inhibitors | TLR9-MyD88 CHO cells cytotoxicity, luminescence | hit rate 39% among 680 | AID 588336 | shares compounds with TLR9-MyD88 inh | inhibition, % at 4.98 µM; in the data active = inhibition above about 11%
* hit, by the source's call.

Results for O=S(=O)(NCC1CCCO1)c1ccccc1F (configuration not stated) ?
Granule exo inh: -4; ABHD5-PLIN5 inh: -1; TLR9-MyD88 inh: 0; NOD2 RIPK2 PPI: -1; B2AR ag: -10

What do the screens show for `Cc1ccc(-c2nnc(NC3CCCC3)s2)cc1`?
Granule exo inh: 11; ABHD5-PLIN5 inh: -3; TLR9-MyD88 inh: -7; NOD2 RIPK2 PPI: 6; B2AR ag: -8

Results for O=C1Nc2ccccc2-n2nnnc2C1N1CCN(c2ccc(C(F)(F)F)cc2[N+](=O)[O-])CC1 (configuration not stated) ?
Granule exo inh: 3; ABHD5-PLIN5 inh: -6; NOD2 RIPK2 PPI: 5

What do the screens show for `Cc1ccc(-n2c(Cl)c(Cl)nc(Cl)c2=O)cc1`?
TLR4 MyD88 comp: 27*; Granule exo inh: 28; ABHD5-PLIN5 inh: 85*; TLR9-MyD88 inh: 48*; NOD2 RIPK2 PPI: 84*; B2AR ag: 50*; TLR4-MyD88 conf: 19; BLA inhibitor ct: 22; TLR9-MyD88 cf: 49*; BLA nonselective: 40; TLR9 CHO tox: 99*

How did O=C1c2cccc3c([N+](=O)[O-])ccc(c23)C(=O)N1c1ccc(Cl)cn1 do in these assays?
TLR4 MyD88 comp: 86*; Granule exo inh: 54; ABHD5-PLIN5 inh: 4; TLR9-MyD88 inh: 73*; NOD2 RIPK2 PPI: 85*; B2AR ag: 35; TLR4-MyD88 conf: 87*; BLA inhibitor ct: 111*; TLR9-MyD88 cf: 68*; BLA nonselective: 86*; TLR9 CHO tox: 94*

Results for COc1cccc(/C=C2\C(=O)N(c3cccc(C)c3)C(=O)c3ccccc32)c1 ?
TLR4 MyD88 comp: 29*; Granule exo inh: -6; ABHD5-PLIN5 inh: 1; TLR9-MyD88 inh: 24*; NOD2 RIPK2 PPI: -12; B2AR ag: 9; TLR4-MyD88 conf: 41*; BLA inhibitor ct: 38*; TLR9-MyD88 cf: 46*; BLA nonselective: 47; TLR9 CHO tox: 4

What do the screens show for `COc1ccc(C2CC(c3ccc(F)cc3)=NN2c2ccccc2)cc1OC` (configuration not stated)?
Granule exo inh: -2; ABHD5-PLIN5 inh: -4; TLR9-MyD88 inh: 0; NOD2 RIPK2 PPI: -5; B2AR ag: -4

How did Clc1ccc(-c2nnc(Sc3nc4ccccc4o3)c3ccccc23)cc1 do in these assays?
TLR4 MyD88 comp: 3; Granule exo inh: 0; ABHD5-PLIN5 inh: 9; TLR9-MyD88 inh: 9; NOD2 RIPK2 PPI: 7; B2AR ag: 13

How did O=C(Nc1ccc2oc(-c3cccnc3)nc2c1)c1ccc([N+](=O)[O-])o1 do in these assays?
TLR4 MyD88 comp: 30*; Granule exo inh: -1; ABHD5-PLIN5 inh: 1; TLR9-MyD88 inh: 4; NOD2 RIPK2 PPI: 0; B2AR ag: 36; TLR4-MyD88 conf: 16; BLA inhibitor ct: 8

What do the screens show for `CCCSc1nnc(NC(=O)c2sc3nc(-c4cccs4)ccc3c2N)s1`?
TLR4 MyD88 comp: 30*; Granule exo inh: 3; ABHD5-PLIN5 inh: -6; TLR9-MyD88 inh: 21*; NOD2 RIPK2 PPI: -3; B2AR ag: -51; TLR4-MyD88 conf: 7; BLA inhibitor ct: 31*; TLR9-MyD88 cf: 23*; BLA nonselective: 22; TLR9 CHO tox: 0

Results for CCc1cc2c(=O)c(-c3nc4ccccc4n3C)c(COCC(=O)O)oc2cc1OC(=O)C(C)(C)C ?
TLR4 MyD88 comp: 43*; Granule exo inh: 0; ABHD5-PLIN5 inh: 8; TLR9-MyD88 inh: 49*; NOD2 RIPK2 PPI: 1; B2AR ag: 12; TLR4-MyD88 conf: -6; BLA inhibitor ct: 13; TLR9-MyD88 cf: 2; BLA nonselective: 0; TLR9 CHO tox: 3

Results for CCOc1ccc(NC(=O)/C(C#N)=C/c2ccc(N3CCCC3)c(C)c2)cc1 ?
TLR4 MyD88 comp: 27*; Granule exo inh: 2; ABHD5-PLIN5 inh: 1; TLR9-MyD88 inh: 11; NOD2 RIPK2 PPI: 1; B2AR ag: -52; TLR4-MyD88 conf: 28*; BLA inhibitor ct: 65*

Results for O=C(COC(=O)c1ccccn1)c1ccc([N+](=O)[O-])cc1 ?
Granule exo inh: 1; ABHD5-PLIN5 inh: -7; TLR9-MyD88 inh: -9; NOD2 RIPK2 PPI: -4; B2AR ag: 2

What do the screens show for `COc1ccccc1NS(=O)(=O)c1cc([N+](=O)[O-])ccc1N/N=C/c1c[nH]c2ccccc12`?
TLR4 MyD88 comp: 39*; Granule exo inh: 14; ABHD5-PLIN5 inh: 10; TLR9-MyD88 inh: 49*; NOD2 RIPK2 PPI: 4; B2AR ag: -249; TLR4-MyD88 conf: 27*; BLA inhibitor ct: 56*; TLR9-MyD88 cf: 45*; BLA nonselective: 44; TLR9 CHO tox: 3

Results for Cc1cccc2cc3c(N)c(C(=O)Nc4ccc(N5CCOCC5)cc4)sc3nc12 ?
TLR4 MyD88 comp: 15; Granule exo inh: 10; ABHD5-PLIN5 inh: 0; TLR9-MyD88 inh: 3; NOD2 RIPK2 PPI: 3; B2AR ag: 20

Results for CCOC(=O)c1c2ccc(OCC(=O)N/N=C/c3ccc(Cl)cc3)cc2n2ccccc12 ?
TLR4 MyD88 comp: 52*; TLR4-MyD88 conf: 54*; BLA inhibitor ct: 34*

How did O=C(CCN1CCOCC1)Nc1ccc2c(c1)CCC2 do in these assays?
TLR4 MyD88 comp: 25*; Granule exo inh: 3; ABHD5-PLIN5 inh: 0; TLR9-MyD88 inh: 0; NOD2 RIPK2 PPI: -4; B2AR ag: 0; TLR4-MyD88 conf: -1; BLA inhibitor ct: 4

How did C[C@@H]1CN([C@@H](C)CO)S(=O)(=O)c2ccc(Br)cc2O[C@H]1CN(C)C(=O)c1ccncc1 do in these assays?
Granule exo inh: 0; ABHD5-PLIN5 inh: 2; TLR9-MyD88 inh: 9; NOD2 RIPK2 PPI: 3

What do the screens show for `Cc1cccc2cc(C#N)c(NCCNC(=O)NC3CCCCC3)nc12`?
TLR4 MyD88 comp: 25*; Granule exo inh: 0; ABHD5-PLIN5 inh: 1; TLR9-MyD88 inh: -2; NOD2 RIPK2 PPI: -10; B2AR ag: 0; TLR4-MyD88 conf: -11; BLA inhibitor ct: -3
